In PubChem BioAssay (EPA / NIEHS):
Activity calls are given as the source filed them. Rule for the calls: active = hit-call score of the fitted dose curve at least 0.9, where 1 is the maximum; inactive = score below 0.9.

Legend:
[1] = target: CCAAT/enhancer-binding protein beta (Homo sapiens) (UniProt P17676); test: ATG_C_EBP_CIS: Attagene CIS-FACTORIAL HepG2 Assay for human CCAAT/Enhancer Binding Protein (C/EBP) beta (AID 2282927); settings: HepG2 Attagene cis-factorial transcription factor reporter; actives raise or lower the signal
Outline: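 Endogenous transcription factor activity in human liver HepG2 cells is inferred from induction of a CEBPB-linked reporter mRNA. Exposure lasts 24 h; activity is fitted in both directions relative to DMSO.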

[2] = ATG_CMV_CIS: Attagene CIS-FACTORIAL HepG2 Assay for human CMV (Internal Marker) (AID 2282928); settings: HepG2 CMV promoter reporter, transcription factor profiling; actives raise or lower the signal;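 note: endpoint acts as a background internal control marker rather than a target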
Outline: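 Readout: fluorescent reporter cDNA fragments separated by capillary electrophoresis after RT-PCR and HpaI cut. Cells: HepG2 carrying transfected cis-promoter reporter constructs, dosed 24 h. Endpoint serves as background internal-marker control, fit bidirectionally versus DMSO.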

[3] = ATG_DR4_LXR_CIS: Attagene CIS-FACTORIAL HepG2 Assay for human Liver X Receptor (LXR), DR4 submotif (AID 2282929); settings: HepG2 Attagene DR4 cis-reporter, mRNA transcription; actives raise or lower the signal
Outline: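 DR4 cis-reporter in HepG2, 24 h exposure. Detection: RT-PCR, 6-FAM labelling, CE fragment analysis. Endpoint fitted bidirectionally, DMSO = baseline.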

[4] = target: Aryl hydrocarbon receptor (Homo sapiens) (UniProt P35869); test: ATG_Ahr_CIS: Attagene CIS-FACTORIAL HepG2 Assay for human Aryl Hydrocarbon Receptor (Ahr) (AID 2282930); settings: HepG2 AhR cis-factorial reporter transcription; actives raise or lower the signal
Outline: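 Transient MRTU transfection of HepG2 → 24 h compound exposure → total RNA, oligo(dT) RT → PCR, 6-FAM extension, HpaI cut → CE fluorescence. DMSO = baseline; bidirectional curve fit.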

[5] = ATG_AP_1_CIS: Attagene CIS-FACTORIAL HepG2 Assay for human Activator Protein 1 (AP-1) (AID 2282931); settings: HepG2 Attagene cis-factorial AP-1 reporter mRNA; actives raise or lower the signal
Outline: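 Cis-regulated reporter units transiently expressed in HepG2 report endogenous transcription-factor activity. Signal: reporter mRNA at 24 h, via RT-PCR and fluorescent capillary electrophoresis. Endpoint derived by bidirectional fitting, DMSO as negative control.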

[6] = ATG_AP_2_CIS: Attagene CIS-FACTORIAL HepG2 Assay for human Activator Protein 2 (AP-2) (AID 2282932); settings: HepG2 AP-2 cis-reporter, Attagene transcription factor profiling; actives raise or lower the signal
Outline: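 Transiently transfected HepG2 cells are exposed to chemical for 24 h. Reporter transcripts are then measured as fluorescence following RT-PCR and capillary separation, and gain- or loss-of-signal is fitted relative to DMSO.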

[7] = ATG_BRE_CIS: Attagene CIS-FACTORIAL HepG2 Assay for human Bone Morphogenetic Protein (BMP) Response Element (BRE) (AID 2282933); settings: HepG2 BMP response element reporter, Attagene transcription factor profiling; actives raise or lower the signal
Outline: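 Read-out: reporter mRNA induction quantified by RT-PCR and capillary electrophoresis after 24 h chemical exposure of transfected HepG2 cells. Endogenous factor activity on the BMP response element; gain or loss fitted against DMSO baseline.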

[8] = target: Retinoic acid receptor alpha (Homo sapiens) (UniProt P10276); test: ATG_DR5_RAR_CIS: Attagene CIS-FACTORIAL HepG2 Assay for human Retinoic Acid Receptor Alpha (RARE), DR5 submotif (AID 2282934); settings: HepG2 Attagene cis-factorial RARE DR5 reporter, mRNA; actives raise or lower the signal
Outline: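 Transient MRTU transfection of HepG2; 24 h compound treatment; TriZol RNA, oligo(dT) RT, PCR, FAM labelling, capillary electrophoresis. Bidirectional fit vs DMSO. Endogenous TF activity at DR5 RARE.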

[9] = target: Transcription factor E2F1 (Homo sapiens) (UniProt Q01094); test: ATG_E2F_CIS: Attagene CIS-FACTORIAL HepG2 Assay for human E2F Transcription Factor 1 (AID 2282935); settings: HepG2 Attagene cis-reporter, E2F reporter RNA transcripts; actives raise or lower the signal
Outline: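 Fluorescent RT-PCR products, digested with HpaI for 2 h at 37 C, are separated by capillary electrophoresis. Source RNA comes from transfected HepG2 cultures treated for 24 h.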

[10] = ATG_E_Box_CIS: Attagene CIS-FACTORIAL HepG2 Assay for human Enhancer Box (E-box) (AID 2282936); settings: HepG2 E-box cis-reporter transcription, actives raise or lower the signal
Outline: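 Fluorescent reporter fragments separated by capillary electrophoresis gave the signal; mRNA came from HepG2 cells transfected with cis-element reporters and treated 24 h. Curves fitted bidirectionally relative to DMSO controls.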

[11] = ATG_M_61_CIS: Attagene CIS-FACTORIAL HepG2 Assay for M61 Transcription Factor (Internal Marker) (AID 2282937); settings: HepG2 Attagene CIS-FACTORIAL M61 internal marker reporter; actives raise or lower the signal
Outline: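 Background-control endpoint: HepG2 cells with cis-regulated reporter constructs, 24 h exposure, reporter mRNA detected via fluorescent primer extension and capillary electrophoresis; values from bidirectional fitting with DMSO baseline.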

[12] = ATG_EGR_CIS: Attagene CIS-FACTORIAL HepG2 Assay for human Early Growth Response 1 (EGR1) (AID 2282938); settings: HepG2 Attagene CIS-FACTORIAL EGR reporter mRNA; actives raise or lower the signal
Outline: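 Endpoint derived by bidirectional fitting versus DMSO vehicle. Method: cis-promoter reporter units transfected into HepG2, 24 h dosing, RNA isolation, RT-PCR with 6-FAM primer extension and HpaI digestion, then capillary electrophoresis fluorescence detection.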

[13] = ATG_M_19_CIS: Attagene CIS-FACTORIAL HepG2 Assay for M19 Transcription Factor (Internal Marker) (AID 2282939); settings: HepG2 Attagene CIS-FACTORIAL M19 internal marker reporter; actives raise or lower the signal
Outline: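 Readout: fluorescent reporter-transcript fragments by capillary electrophoresis after RT-PCR. Human HepG2 liver cells carried transfected MRTU constructs reporting endogenous transcription-factor activity; exposure 24 h. Gain or loss of signal fitted relative to DMSO.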

[14] = target: Hepatocyte nuclear factor 3-beta (Homo sapiens) (UniProt Q9Y261); test: ATG_FoxA2_CIS: Attagene CIS-FACTORIAL HepG2 Assay for human Forkhead box A2 (FOXA2) (AID 2282942); settings: HepG2 cis-reporter transcription factor activity, 24 h; actives raise or lower the signal
Outline: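 Measured: reporter mRNA induction or loss in HepG2 transiently carrying multiple cis-regulated reporter units, 24 h after dosing. Quantified by RT-PCR plus capillary electrophoresis, normalised to DMSO.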

[15] = ATG_FoxO_CIS: Attagene CIS-FACTORIAL HepG2 Assay for human Forkhead box O (FoxO) (AID 2282943); settings: HepG2 Attagene cis-reporter, FoxO element, mRNA; actives raise or lower the signal
Outline: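 HepG2, transient MRTU transfection (cis element, endogenous TFs). Dose 24 h. TriZol RNA → oligo(dT) RT → PCR → 6-FAM primer extension → HpaI cut → CE. Gain/loss vs DMSO.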

[16] = ATG_GATA_CIS: Attagene CIS-FACTORIAL HepG2 Assay for human GATA Binding Protein (AID 2282944); settings: HepG2 GATA cis-element reporter, Attagene multiplex mRNA; actives raise or lower the signal
Outline: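 Read-out: fluorescent reporter mRNA fragments resolved by capillary electrophoresis after RT-PCR. Human liver HepG2 cells carried transiently transfected cis-regulated reporter constructs; chemicals incubated 24 h; gain or loss of signal fitted relative to DMSO.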

[17] = ATG_GLI_CIS: Attagene CIS-FACTORIAL HepG2 Assay for human Zinc Finger Protein GLI1 (AID 2282945); settings: HepG2, Attagene cis-factorial reporter mRNA, GLI element; actives raise or lower the signal
Outline: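 Bidirectional curve fits relative to DMSO, using reporter mRNA levels from RT-PCR plus capillary electrophoresis. Cells were HepG2 transiently carrying cis-regulated reporter constructs, harvested 24 h after dosing.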

[18] = ATG_Ets_CIS: Attagene CIS-FACTORIAL HepG2 Assay for human Erythroblast Transformation Specific (ETS) (AID 2282941); settings: HepG2 ETS cis-reporter transcription, actives raise or lower the signal
Outline: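 RT-PCR/capillary electrophoresis fluorescence read-out of reporter mRNA; HepG2 transient multi-reporter transfection; 24 h compound exposure; gain or loss of signal fitted bidirectionally relative to DMSO.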

Measured: outcome

Hepatocyte nuclear factor 3-beta (Homo sapiens), sequence (Q9Y261 whole entry, looked up): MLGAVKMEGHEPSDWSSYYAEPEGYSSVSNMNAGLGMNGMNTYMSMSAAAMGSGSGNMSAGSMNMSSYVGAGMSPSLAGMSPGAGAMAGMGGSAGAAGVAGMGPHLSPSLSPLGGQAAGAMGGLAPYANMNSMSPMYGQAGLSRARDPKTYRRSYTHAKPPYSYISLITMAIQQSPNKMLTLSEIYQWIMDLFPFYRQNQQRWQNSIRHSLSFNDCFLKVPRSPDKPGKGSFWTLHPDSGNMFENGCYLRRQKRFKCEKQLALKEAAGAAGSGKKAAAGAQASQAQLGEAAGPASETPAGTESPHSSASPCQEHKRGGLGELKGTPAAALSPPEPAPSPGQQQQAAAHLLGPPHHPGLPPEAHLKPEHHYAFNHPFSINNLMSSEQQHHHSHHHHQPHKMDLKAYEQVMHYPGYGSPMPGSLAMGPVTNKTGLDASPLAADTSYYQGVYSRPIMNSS
Aryl hydrocarbon receptor (Homo sapiens), sequence (P35869 whole entry, looked up): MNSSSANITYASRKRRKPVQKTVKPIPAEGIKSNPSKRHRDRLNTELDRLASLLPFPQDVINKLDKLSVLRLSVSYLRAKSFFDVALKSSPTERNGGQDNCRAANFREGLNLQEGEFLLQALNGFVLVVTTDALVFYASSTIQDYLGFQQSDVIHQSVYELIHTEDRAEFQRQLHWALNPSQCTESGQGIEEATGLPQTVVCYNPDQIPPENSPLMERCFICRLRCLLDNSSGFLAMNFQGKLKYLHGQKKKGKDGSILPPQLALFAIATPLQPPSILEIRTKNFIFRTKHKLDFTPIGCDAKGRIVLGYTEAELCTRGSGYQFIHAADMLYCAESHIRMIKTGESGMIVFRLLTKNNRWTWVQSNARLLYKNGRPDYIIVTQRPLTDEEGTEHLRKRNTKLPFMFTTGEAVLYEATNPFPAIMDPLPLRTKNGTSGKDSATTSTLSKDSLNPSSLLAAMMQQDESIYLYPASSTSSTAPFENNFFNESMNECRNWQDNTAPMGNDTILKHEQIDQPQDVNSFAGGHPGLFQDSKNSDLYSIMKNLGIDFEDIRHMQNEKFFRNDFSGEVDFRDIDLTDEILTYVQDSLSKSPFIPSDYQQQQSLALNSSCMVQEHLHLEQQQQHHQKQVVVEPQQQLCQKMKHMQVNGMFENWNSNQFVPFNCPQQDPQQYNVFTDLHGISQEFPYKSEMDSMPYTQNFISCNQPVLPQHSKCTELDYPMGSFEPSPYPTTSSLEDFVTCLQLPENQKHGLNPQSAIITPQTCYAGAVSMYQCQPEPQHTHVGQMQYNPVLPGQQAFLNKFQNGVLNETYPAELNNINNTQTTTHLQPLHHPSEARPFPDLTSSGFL
CCAAT/enhancer-binding protein beta (Homo sapiens), sequence (P17676 whole entry, looked up): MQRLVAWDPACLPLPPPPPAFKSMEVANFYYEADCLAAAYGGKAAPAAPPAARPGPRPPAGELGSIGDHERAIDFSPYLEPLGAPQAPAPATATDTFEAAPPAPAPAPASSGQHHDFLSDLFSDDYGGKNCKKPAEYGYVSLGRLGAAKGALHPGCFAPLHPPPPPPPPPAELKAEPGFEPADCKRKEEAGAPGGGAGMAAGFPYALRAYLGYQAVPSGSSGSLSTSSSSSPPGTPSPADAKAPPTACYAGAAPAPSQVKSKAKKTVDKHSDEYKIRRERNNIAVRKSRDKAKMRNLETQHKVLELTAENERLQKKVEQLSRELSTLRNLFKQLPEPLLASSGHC
Transcription factor E2F1 (Homo sapiens), sequence (Q01094 whole entry, looked up): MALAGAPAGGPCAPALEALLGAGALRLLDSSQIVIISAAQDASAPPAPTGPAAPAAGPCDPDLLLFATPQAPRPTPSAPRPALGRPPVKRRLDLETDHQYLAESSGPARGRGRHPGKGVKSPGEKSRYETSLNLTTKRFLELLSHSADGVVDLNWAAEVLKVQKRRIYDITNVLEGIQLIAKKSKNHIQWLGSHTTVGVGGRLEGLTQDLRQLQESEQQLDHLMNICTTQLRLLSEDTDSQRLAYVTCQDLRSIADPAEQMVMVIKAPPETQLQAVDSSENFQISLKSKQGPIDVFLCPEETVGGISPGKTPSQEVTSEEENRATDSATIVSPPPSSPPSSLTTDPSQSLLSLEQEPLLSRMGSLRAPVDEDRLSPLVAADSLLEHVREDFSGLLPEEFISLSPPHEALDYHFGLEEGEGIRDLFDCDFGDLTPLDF
Retinoic acid receptor alpha (Homo sapiens), sequence (P10276 whole entry, looked up): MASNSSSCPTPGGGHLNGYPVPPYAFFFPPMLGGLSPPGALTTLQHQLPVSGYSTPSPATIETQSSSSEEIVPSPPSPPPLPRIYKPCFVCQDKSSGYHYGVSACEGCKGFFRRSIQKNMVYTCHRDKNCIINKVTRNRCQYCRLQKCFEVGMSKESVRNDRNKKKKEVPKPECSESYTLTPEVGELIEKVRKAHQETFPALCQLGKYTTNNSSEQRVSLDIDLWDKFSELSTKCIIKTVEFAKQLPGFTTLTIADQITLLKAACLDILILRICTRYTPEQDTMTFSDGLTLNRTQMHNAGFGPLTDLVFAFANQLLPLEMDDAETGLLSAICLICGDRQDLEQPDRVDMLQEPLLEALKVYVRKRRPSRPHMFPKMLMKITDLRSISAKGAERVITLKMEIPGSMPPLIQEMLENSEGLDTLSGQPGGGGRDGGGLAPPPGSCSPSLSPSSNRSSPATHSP

C[N+](C)(C)CCCCCC[N+](C)(C)C
not listed: [18]
inactive: all other assays above

FC(F)(F)COCC(F)(F)F
not listed: [1] | [16]
inactive: all other assays above

COCCOCCOCCO
not listed: [7] | [8]
inactive: all other assays above

CCCCC(CC)COC(=O)c1ccc(O)cc1 (centres undefined)
not listed: [18]
inactive: all other assays above

CCCCSCCCC
inactive: all assays above
